Experimental findings from PubChem BioAssay AID1851 (National Center for Advancing Translational Sciences (NCATS), 2009) are described below.

Among all 16,000 compounds or so, about 5,800 (36%) were called active. About 23% were inconclusive and are not listed. This is one part of the list. Unmarked numbers belong to inactive results. The call rests on the fitted dose curve; in most records, active means well fitted curve in the direction sought with a large enough effect; inconclusive means small, poorly fitted or top-dose-only effect, or effect the other way; inactive means no such curve, though single readings can be large or run the other way.
On the % scale 0 is the no-effect control and ±100 the full control effect.

Chain of Cytochrome P450 2C19 (Homo sapiens) (P33261 whole entry, looked up): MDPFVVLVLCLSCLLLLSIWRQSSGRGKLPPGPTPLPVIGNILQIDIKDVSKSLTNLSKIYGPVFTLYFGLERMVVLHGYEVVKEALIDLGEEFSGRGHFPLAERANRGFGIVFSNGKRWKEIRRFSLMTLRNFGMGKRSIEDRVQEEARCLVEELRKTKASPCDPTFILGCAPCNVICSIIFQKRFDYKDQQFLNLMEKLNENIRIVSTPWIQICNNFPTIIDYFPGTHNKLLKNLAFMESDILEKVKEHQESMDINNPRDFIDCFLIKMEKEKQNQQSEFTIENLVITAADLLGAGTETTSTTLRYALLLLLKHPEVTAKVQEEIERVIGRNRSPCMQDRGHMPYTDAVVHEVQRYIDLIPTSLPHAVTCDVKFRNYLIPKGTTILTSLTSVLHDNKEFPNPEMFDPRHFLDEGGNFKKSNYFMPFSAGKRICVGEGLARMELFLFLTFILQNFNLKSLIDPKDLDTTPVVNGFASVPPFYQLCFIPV

The test concerns the target Cytochrome P450 2C19 (Homo sapiens) (UniProt P33261). Briefly: Cytochrome panel assay with activity outcomes. The conditions noted are these: recombinant CYP, pro-luciferin dealkylation, luminescence, p450-cyp2c19; series mostly up to 57.1 µM; activity, negative = inhibition: at the top concentration.
As to `CCOc1ccc(Cl)cc1CNCCNCC(C)O` (configuration not stated), the “activity, negative = inhibition” value is 23.2%. Turning to `C[C@H](NC(=O)Cn1cncn1)c1ccccc1`, the “activity, negative = inhibition” value was -19.3%. As to `O=C(CCCn1c(=S)[nH]c2ccc(Br)cc2c1=O)N1CCN(c2ccccn2)CC1`, the concentration at half-maximal activity (AC50) is 2.51 µM (active). For the molecule `O=C(c1ccncc1)N1CCC2(CC1)CN(c1ccccc1)C2`, the AC50 is 0.316 µM (active). As for `COc1ncc2nc(-c3cc(F)cc(F)c3)c(=O)n(CCC#N)c2n1`, the “activity, negative = inhibition” value is -11.5%. As for `COCCSc1nnc(NC(=O)C(C)(C)C)s1`, the “activity, negative = inhibition” value was -29.9%.

Take `CCOC(=O)c1ccc(NC(=O)C2(c3ccc(OC)cc3)CCOCC2)cc1`: the AC50 is 2.24 µM (active). Take `CCS(=O)(=O)Nc1ccc(C2=NN(C(=O)c3ccco3)C(c3ccc(C)cc3)C2)cc1` (configuration not stated): the AC50 is 11.2 µM (active). As to `CC(C)Oc1cccc(-n2c(CCc3c[nH]c4ccc(Br)cc34)nc3ccccc3c2=O)c1`, the “activity, negative = inhibition” value was 9.45%. `CN(C)C(=O)c1ccc(-c2nc(Nc3ccccc3)c3ccccc3n2)cc1`: the AC50 was 15.8 µM (active). Regarding `Cc1ccc(OCC(=O)NNC(=O)CCc2ccccc2)cc1`, the “activity, negative = inhibition” value is -31.3%. Regarding `O=C(c1csnn1)N1CCC2(CC1)CCN(c1ccccn1)CC2`, the “activity, negative = inhibition” value is -38.4%. Same read-out and setting: next, `C[C@@]1(C(NC(=O)c2cccs2)c2ccc(-c3ccccc3)cc2)C[C@H]1C1CCCCC1` (some centres not stated): -40.8%.

Turning to `COC(=O)CNC(c1ccccc1Cl)c1cc(Br)ccc1NC(=O)CCN1CCOCC1` (configuration not stated), the AC50 is 28.2 µM (active). Same read-out and setting: in the case of `CCc1ccccc1NC(=O)C(C)n1nc([N+](=O)[O-])c(Br)c1C` (configuration not stated) it was 2.51 µM (active); in that of `Cn1c(=O)[nH]c(=O)c2c1nc(CN1CCOCC1)n2Cc1ccccc1`, “inactive”; in that of `OC(COCC1COc2ccccc2O1)CN1CCc2ccccc2C1` (configuration not stated), 5.01 µM (active). Same read-out and setting: next, `Cn1c(=O)c2c(nc(N3CCN(c4ccccn4)CC3)n2Cc2ccc(Cl)cc2Cl)n(C)c1=O`: 6.31 µM (active); `O=C(CSCc1cccc(Br)c1)N/N=C/c1ccc2c(c1)OCO2`: 11.2 µM (active).

As to `NC(=O)c1ncn([C@@H]2O[C@@H](CO)[C@@H](O)[C@H]2O)c1O`, the “activity, negative = inhibition” value was 20.9%. As to `CC1(C)OC(=O)C(=CNCC(O)c2ccccc2)C(=O)O1` (configuration not stated), the AC50 is 11.2 µM (active). With `C[C@@H]1CCCC(CC(=O)O)(CC(=O)O)C1`, the activity, negative = inhibition is 9.85% [at 11.4 µM].

Take `N#Cc1c(Cl)cccc1-n1ccnc1`: the AC50 is 8.91 µM (active). `CO[C@]1(NC(=O)CSCC#N)C(=O)N2C(C(=O)O)=C(CSc3nnnn3C)CS[C@H]21`: the AC50 entry was “inactive”. For `Fc1ccc(Nc2ccnc(-c3ccccc3C(F)(F)F)n2)cc1`, the AC50 was 10 µM (active). For the molecule `N/C(=N\O)c1cn([C@@H]2O[C@@H](CO)[C@H](O)[C@@H]2O)c2ncnc(NO)c12`, the “activity, negative = inhibition” value is 14.4% [at 11.4 µM]. For the molecule `CCc1ccccc1NC(=O)c1nnn(CC(=O)Nc2ccccc2C)c1N`, the “activity, negative = inhibition” value was -8.56%. Regarding `COc1cc(O)c2c(O)c3c(c4c2c1[C@@]1(C4)C(C)=CCCC1(C)C)[C@H](O)[C@@]1(O)CC(=O)C(C(N)=O)=C(O)[C@]1(O)C3=O`, the AC50 was 2.51 µM (active).

As to `N#Cc1cccc(-c2ccc3ncnc(N4CCNCC4)c3c2)c1`, the “activity, negative = inhibition” value is -32.6%. For `CS(=O)(=O)N1CCC2(CCCN(c3ccncc3)C2)CC1`, the AC50 is 1.26 µM (active). Consider `Clc1ccccc1-c1ccc2ncnc(NCc3cccnc3)c2c1`, for which the AC50 is 0.01 µM (active).

On to `O=C(NCCO[N+](=O)[O-])c1cccnc1`, for which the AC50 is 3.98 µM (active).

As to `C[N+](C)(C)CCCCCNCC12CC3CC(CC(C3)C1)C2`, the “activity, negative = inhibition” value is -35%. In the case of `COC(=O)N1CCC2(CC1)CCN(c1ncccn1)CC2`, the “activity, negative = inhibition” value is 9.12%. Take `Clc1cccc(Nc2nnc(-c3ccccc3)c3ccccc23)c1`: the AC50 was 0.794 µM (active).

Regarding `CCOc1ccc2nc(N3CCCCCC3)sc2c1`, the AC50 is 3.98 µM (active).

`COc1ccc(/C=N/n2c(C)nnc2C)c(OC)c1`: the AC50 entry is “inactive”. For `COc1ccc2[nH]cc(CCNc3ncnc4ccc(-c5ccccc5CN(C)C)cc34)c2c1`, the “activity, negative = inhibition” value was -27%. Take `O=C(C[n+]1cccc(NC(=O)c2ccccc2)c1)c1ccc(NC(=O)c2ccccc2)cc1`: the AC50 was 39.8 µM (active).

As for `O=C(C1CCN(S(=O)(=O)c2cccc3nsnc23)CC1)N1CCc2ccccc21`, the AC50 was 14.1 µM (active). For the molecule `CO[C@H]1COC(=O)[C@H]2CCCN2C(=O)[C@@H](C)COC(=O)C/C=C\[C@@H]1C`, the activity, negative = inhibition is 43.2% [at 11.4 µM]. Take `O=C1CN(c2nc(-c3ccccc3)c3cc(Br)ccc3n2)c2ccccc2N1`: the “activity, negative = inhibition” value was -16.6%.

In the case of `O=C(NC12CC3CC(CC(C3)C1)C2)c1ccc(COc2ccc(Cl)cc2[N+](=O)[O-])o1`, the AC50 is 3.55 µM (active). On to `COc1ccc(/C(C)=N/NC(=O)c2ccc(N(C)C)cc2)cc1`, for which the “activity, negative = inhibition” value is 22.2%.

As for `Cc1ccc(OCC(O)CNC(=O)c2ccccc2C(=O)O)cc1` (configuration not stated), the AC50 is 20 µM (active). For the molecule `C[C@@H](C(=O)NCc1ccccn1)[C@H]1C[C@]1(C)[C@H](NC(=O)OCc1ccccc1)c1ccccc1`, the AC50 was 2 µM (active). For `O=C(NC[C@@H](O)CO)c1c(I)c(C(=O)NC[C@@H](O)CO)c(I)c(N(CCO)C(=O)CO)c1I`, the “activity, negative = inhibition” value is 8% [at 25.6 µM]. Still for that read-out and setting: in the case of `CO[C@H]1COC(=O)CCC[C@@H](C)[C@H](OC)COC(=O)[C@@H](C)NC(=O)C/C=C\[C@@H]1C` it was 31.3% [at 11.4 µM]. Take `CC(=O)NCCNc1ncnc2ccc(-c3ccc4c(c3)OCO4)cc12`: the AC50 is 6.31 µM (active). Turning to `COc1ccc(OC)c2[nH]c(=O)c(CCNC(=O)c3ccc(S(=O)(=O)N(C)C)cc3)cc12`, the “activity, negative = inhibition” value was -21.1%. For `COc1cc2nc(SCc3ccc(Cl)cc3Cl)n(Cc3cccs3)c(=N)c2cc1OC`, the AC50 was 2.51 µM (active). The same measure, in the same setting: in the case of `c1ccc(-c2nc(N3CCCCCC3)nc(-n3ccnc3)n2)cc1` it was 2 µM (active). Consider `C=C(C)[C@@H]1CC=C(C(=O)O)CC1`, for which the “activity, negative = inhibition” value was -12.9%.

Regarding `O=C(Nc1ccccc1N1CCOCC1)c1ccc([N+](=O)[O-])cc1`, the “activity, negative = inhibition” value was -15.9%.

On to `O=C(NCCOC(=O)c1ccc(C(=O)OCCNC(=O)c2cccnc2)s1)c1cccnc1`, for which the AC50 is 7.94 µM (active).

Take `CO[C@@H]1COC(=O)CC=C[C@@H](C)[C@@H]2C=C[C@H](O)[C@@H](COC(=O)C/C=C\[C@H]1C)O2`: the activity, negative = inhibition is -32.3% [at 11.4 µM]. Take `C=C(C)C1Cc2nc(N)nc(C)c2C1` (configuration not stated): the “activity, negative = inhibition” value was -25.3%. Still for that read-out and setting: in the case of `CN1CCN(c2ncc3nc(-c4cccs4)c(=O)n(-c4ccccc4)c3n2)CC1` it was 22.2%. For `Cc1oc(-c2ccccc2F)nc1CS(=O)(=O)CC(=O)NCCCN(C)C1CCCCC1`, the “activity, negative = inhibition” value was -9.67%. On to `Cc1ccccc1CNc1ncnc2c1ncn2[C@@H]1O[C@@H](CO)[C@H](O)[C@@H]1O`, for which the “activity, negative = inhibition” value is -20.9%. Same read-out and setting: next, `Cc1cn2c(-c3ccncc3)nnc2s1`: -27.6%; `CN(C)Cc1ccccc1-c1nccc(N(C)C)n1`: 3.03%. Consider `C=CCSc1nnc(NC(=O)COc2ccc3ccccc3c2)s1`, for which the AC50 is 2.24 µM (active). Take `COC(=O)c1nn(-c2cccc(C(F)(F)F)c2)c(=O)cc1Sc1ccccn1`: the AC50 was 5.62 µM (active).

For `CCCC(O)(CCC)C(=O)NN1CCCCC1`, the “activity, negative = inhibition” value was -29.5%. With `CCCCCC1=C2CNC(C)(C(=O)OC)C=C2C(C)C1=O` (configuration not stated), the AC50 was 20 µM (active). As to `Cc1ccccc1-c1ccc2ncnc(N3CCN(C)CC3)c2c1`, the “activity, negative = inhibition” value is -43.3%. Regarding `C[C@@H](C(=O)Nc1ccc2ccccc2c1)[C@H]1C[C@]1(C)[C@H](NC(=O)c1cnccn1)c1ccccc1`, the AC50 was 15.8 µM (active). In the case of `O=c1c2ccccc2nc2n1CCc1c-2[nH]c2ccccc12`, the “activity, negative = inhibition” value was -20.2%.

With `C[C@@H](c1ccccc1)N1C(=O)[C@H]2[C@H]3[C@H](O)[C@H](O)C/C(=N/OC[C@@H](O)COCc4ccco4)[C@H]3CC[C@@H]2C1=O`, the activity, negative = inhibition was -25% [at 11.4 µM].

Regarding `O=C(CSc1nnnn1C1CCCC1)Nc1ccc(F)cc1`, the AC50 was 2 µM (active).

For the molecule `CCOc1ccc(-n2ccnc2SCC(=O)Nc2nnc(C)s2)cc1`, the “activity, negative = inhibition” value was -17.5%. The same measure, in the same setting: next, `CCc1cc2c(nc1CC)CCN(CC/C(C)=N/O[C@@H](C)c1cc(-c3c(C)cc(C)cc3C)no1)C2`: -42.9% [at 11.4 µM].

For `COC(=O)N1CCC2(CC1)CCN(C(c1ccccc1)c1ccccc1)CC2`, the “activity, negative = inhibition” value was -44.4%.

As to `Cn1c(-c2ccc(CN3CCCCC3)o2)nc2ccccc21`, the “activity, negative = inhibition” value is -21.4%. For the molecule `CC1(C)[C@@H]2CC[C@@]1(CS(=O)(=O)Nc1ccccc1)C(=O)C2`, the AC50 was 2 µM (active).

In the case of `CCCn1nnc(NC(=O)Cc2ccccc2)n1`, the AC50 was 10 µM (active). In the case of `O=c1ccc(NS(=O)(=O)c2ccccc2)cn1Cc1ccc(Cl)c(Cl)c1`, the AC50 was 0.2 µM (active). Consider `Cc1ccccc1OCC(=O)NC(=S)Nc1ccc(Br)c(C)n1`, for which the “activity, negative = inhibition” value was -10.9%. With `CCCC1C(=O)N(c2ccccc2)C1c1ccccc1` (configuration not stated), the AC50 is 4.47 µM (active). As for `CN1CCN(c2nc3cc(C(F)(F)F)ccc3n3cccc23)CC1`, the AC50 was 12.6 µM (active). On the same count and under the same terms, in the case of `O=S(=O)(c1cccc(C(F)(F)F)c1)N1CCC(c2cc(-c3cccc4ccccc34)n[nH]2)CC1` it was 7.08 µM (active). `Cc1ccnc(N)c1`: the “activity, negative = inhibition” value is -27.7%. In the case of `CCCc1nnc(NC(=O)CCC(=O)N2CCN(c3ccccn3)CC2)s1`, the “activity, negative = inhibition” value was -12.7%.

In the case of `CC(=O)N(/N=C1\Sc2ccccc2C1=O)c1ccccc1C`, the AC50 was 4.47 µM (active). Same read-out and setting: next, `C[C@@H](C(=O)NCc1ccc(S(C)(=O)=O)cc1)[C@@H]1C[C@@]1(C)[C@@H](NC(=O)OCc1ccccc1)c1ccccc1`: 1.26 µM (active).

For the molecule `CCNc1ncc2nc(-c3cc(F)cc(F)c3)c(=O)n(CCC#N)c2n1`, the “activity, negative = inhibition” value was 14.4%. Turning to `CCn1c(-c2ccccc2Cl)nn(CC(=O)Nc2ccc(OC)cc2)c1=S`, the AC50 was 3.55 µM (active). For `Cn1cnnc1SCC(=O)n1c2ccccc2c2ccccc21`, the AC50 was 8.91 µM (active). For the molecule `Cc1ccc(OCCCN2C(=O)C(=O)c3cccc(C)c32)cc1`, the AC50 is 3.98 µM (active). Consider `COc1ccc(COC(=O)N/N=C2/C[C@@H](O)[C@@H](O)[C@@H]3[C@H]4C(=O)N(c5ccc(F)cc5F)C(=O)[C@@H]4CC[C@@H]23)cc1`, for which the activity, negative = inhibition was -19.3% [at 11.4 µM]. With `O=C(O)CC/C=C\CC[C@H]1[C@@H](N2CCCCC2)[C@@H](O)C[C@@H]1OCc1ccc(-c2ccccc2)cc1`, the “activity, negative = inhibition” value is 12.9%. In general, AC50 refers to the concentration giving half of the maximal activity seen. For the molecule `Cc1nn(Cc2c(Cl)cccc2Cl)c(C)c1NC(=O)c1cnn2c(C(F)F)cc(-c3ccccc3)nc12`, the AC50 was 7.08 µM (active). As for `COC(=O)C/C=C\[C@@H](C)[C@@H](/C=N\OC[C@@H](O)[C@H]1O[C@H]2OC(C)(C)O[C@H]2[C@@H]1O)NS(=O)(=O)c1ccc(C)cc1`, the “activity, negative = inhibition” value is -25.2% [at 11.4 µM]. `COc1ncc2ncc(=O)n(Cc3ccc(F)cc3)c2n1`: the AC50 is 7.94 µM (active). `FC(F)(F)c1ccccc1-c1nccc(NCc2ccccc2)n1`: the AC50 was 6.31 µM (active). For the molecule `O=C(N/N=C1\CCCc2ccccc21)c1ccc([N+](=O)[O-])cc1Cl`, the AC50 is 4.47 µM (active). On to `Cn1c(SCC(=O)Nc2ccccc2)nc(O)cc1=O`, for which the AC50 was 22.4 µM (active). In the case of `CNc1c2c(nn1C)CCCC2`, the “activity, negative = inhibition” value was -23.5%. As to `CC[C@](N)(C(=O)O)C(C)C`, the activity, negative = inhibition was 31.3% [at 11.4 µM].

Take `S=C(CSc1ccccc1)Nc1cccc2ccccc12`: the AC50 is 0.794 µM (active). As for `COc1cc(OC)c(C2N(c3cc(C)on3)C(=O)C3CCCN32)cc1OC` (configuration not stated), the “activity, negative = inhibition” value was -29%.
